# The source made the active and inactive calls.
# System: not listed separately
# Assay: budding yeast growth modifiers under rapamycin – strain BY4716, OD600, 96 h, primary screen (AID 1091); also: test concentration not given here
# Conditions: S. cerevisiae BY4716 + rapamycin, higher = more signal, called active from +8 up or from −8 down
row,Structure (SMILES),z-score
1,CC(=O)NCCCC[C@@H]1NC(=O)[C@H]2C[C@@H](C(=O)NCCCCCNC(=O)CS)[C@@H](c3ccc(O)cc3)N2C1=O,1.76 (inactive)
2,CCOc1ccc(N2C(=O)CSC2c2cccc([N+](=O)[O-])c2)cc1 (configuration not stated),0.712 (inactive)
3,COc1ccc(C(=O)Nc2ccc(CN3C(=O)[C@]4(O[C@H](CC(=O)N5CCC[C@H]5CO)[C@@H]([Si](C)(C)c5ccc(OC)cc5)[C@@H]4C)c4ccccc43)cc2)cc1,-0.539 (inactive)
4,C=C(CCCC)C(=O)CC[C@H](OC(=O)c1cccnc1)c1ccc(OCCO)cc1,0.364 (inactive)
5,COC(=O)c1c(CC[C@@H](CO)NC(=O)NCCc2c[nH]c3ccccc23)oc(C(=O)Cc2ccccc2)c1C(=O)OC,-1.62 (inactive)
6,COC(=O)C(CC#Cc1ccc2c(c1)[C@]1(C(=O)N2)[C@H](c2ccccc2OCCO)N2[C@H](c3ccccc3)[C@H](c3ccccc3)OC(=O)[C@H]2[C@@H]1C(=O)O)C(=O)OC,-0.188 (inactive)
7,CN(C)CCCC[C@@H]1NC(=O)[C@H]2C[C@@H](C(=O)NCCCCCN)[C@@H](c3cccc(OCCO)c3)N2C1=O,-0.503 (inactive)

# Biological target: Torsin-1A-interacting protein 2 (Homo sapiens) (UniProt Q8NFQ8)
# Assay: small molecules binding lysate-expressed LULL1 – cell lysate, human LULL1 lysate, 635/667 nm fluorescence, primary screen (AID 1092);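 also: probe is lysate of COS7 cells overexpressing human LULL1; score merges per-feature 667 nm fluorescence with signal-to-noise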
# Conditions: small-molecule microarray, hLULL1 lysate binding, 635 nm fluorescence; higher = more signal
# Torsin-1A-interacting protein 2 (Homo sapiens), sequence (Q8NFQ8 whole entry, looked up): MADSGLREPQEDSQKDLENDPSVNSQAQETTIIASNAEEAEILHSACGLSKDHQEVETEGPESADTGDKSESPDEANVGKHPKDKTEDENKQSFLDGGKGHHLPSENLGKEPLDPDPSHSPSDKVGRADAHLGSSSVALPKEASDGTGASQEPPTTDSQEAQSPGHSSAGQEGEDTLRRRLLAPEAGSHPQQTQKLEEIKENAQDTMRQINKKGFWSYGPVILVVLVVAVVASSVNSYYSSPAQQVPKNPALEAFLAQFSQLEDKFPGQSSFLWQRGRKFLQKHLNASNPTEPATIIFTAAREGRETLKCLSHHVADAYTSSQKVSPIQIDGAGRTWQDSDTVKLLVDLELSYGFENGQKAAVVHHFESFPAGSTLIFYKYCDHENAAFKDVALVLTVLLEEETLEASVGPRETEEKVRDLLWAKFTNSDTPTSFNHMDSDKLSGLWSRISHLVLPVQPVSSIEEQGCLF
row,Structure (SMILES),composite z-score
1,COC(=O)c1c2oc(c1C(=O)OC)C(=O)N[C@@H](C(C)C)Cn1cc(nn1)C1(CCCCC1)NC(=O)N[C@H](CO)CC2,1.41
2,COc1ccccc1CN1C(=O)c2ccccc2[C@@]2(Cc3ccccc3N(CCCN(C)C)C2=O)[C@@H]1c1ccc(CO)cc1,0.425
3,COC(=O)[C@@]1(Cc2ccc(OC)cc2)[C@H]2c3cc(C(=O)N(C)C)n(Cc4ccc(C(F)(F)F)nc4)c3C[C@H]2CN1C(=O)c1ccccc1,2.17
4,CC(CO)N1C(=O)[C@@H]2C3C(=O)OCCC/C=C\[C@H]3OC23C=CCN(CCN2CCOCC2)C(=O)[C@@H]13 (some centres not stated),-0.675
5,CCOC(=O)C1=C[C@@H](C(C)C)N(S(=O)(=O)c2ccc(C)cc2)[C@H]1c1ccccc1F,2.8
6,O=C1O[C@@H](c2ccccc2)[C@@H](c2ccccc2)N2[C@@H](c3ccccc3OCCO)[C@]3(C(=O)Nc4ccc(C#CC5(O)CCCCCC5)cc43)[C@@H](C(=O)N3CCN(c4ncccn4)CC3)[C@H]12,2.9
7,COC(=O)c1c(CC[C@@H](CO)NC(=O)N[C@@H](Cc2ccccc2)Cn2cc(-c3ccccn3)nn2)oc(C(=O)N2CCOCC2)c1C(=O)OC,0.843
8,COc1ccc(C(O)C2C=CC3C(=O)N(C)C(=O)C3N2N(c2ccccc2)c2ccccc2)c2ccccc12 (configuration not stated),-0.124
9,CS(=O)(=O)CCOC(=O)C1=CC(CCCO)=CC(c2ccc(CN3CCCC3)cc2)N(Cc2cccc(OC(F)(F)F)c2)C=C1C(=O)OCCS(C)(=O)=O (configuration not stated),2.62
10,C=CC[C@]1(C(=O)N2CCOCC2)N=C(c2ccc(OCCCO)cc2)O[C@H]1c1ccccc1N=[N+]=[N-],3.45
11,CCCCN1CC=CC23O[C@@H]4/C=C\CCCOC(=O)C4[C@H]2C(=O)N(CCCCCO)[C@@H]3C1=O (some centres not stated),-0.42
12,O=C(O)[C@@]1(CCS(=O)(=O)c2ccccc2)N=C(c2ccc(OCCCO)cc2)O[C@H]1c1ccccc1,3.46
13,COc1ccc([Si](C)(C)[C@@H]2[C@@H](CC(=O)N3Cc4ccccc4C[C@H]3CO)O[C@]3(C(=O)N(Cc4cccc(N5CCC5=O)c4)c4ccccc43)[C@H]2C)cc1,1.95
14,O=C1OCCC=C[C@H]2OC34C=CCN(c5ccc(Cl)cc5)C(=O)[C@H]3N(CCCO)C(=O)[C@@H]4C12 (some centres not stated),-1.28
15,CCCCCCCCCCC(O)C1C=CC2C(=O)NC(=O)C2N1Nc1ccc(Cl)cc1Cl (configuration not stated),1.8
16,C=CCC(OC(C)=O)[C@@H]1[C@@H](N(Cc2ccc(-c3ccccc3)cc2)C(=O)Cc2ccc(F)cc2)c2cc(OCCCO)ccc2N1C(=O)c1ccc2ccccc2c1 (some centres not stated),0.437
17,COCC(=C=CC[C@H](O)c1cccc(OCCO)c1)C[C@H](O)c1cc(Cl)cc(Cl)c1O,1.29
18,Cc1ccc(/C=C/C=O)cc1,-0.1

row,Structure (SMILES),composite z-score
1,C=C(CCCC)/C(=C/C[C@H](OC(C)=O)c1ccc(OCCO)cc1)c1cnc2ccccc2c1,1.92
2,COc1cc2c(cc1O)C=[N+](Cc1cc3c(cc1Br)OCO3)CC2,0.379
3,CCCCCCc1nc(-c2ccc(-c3ccc(Cl)c(Cl)c3)o2)c(C)c2c1[Si](C(C)C)(C(C)C)OC2,0.703
4,COCCCNC(=O)[C@]1(Cc2ccccc2)N=C(c2ccc(OCCCO)cc2)O[C@@H]1c1ccccc1CN=[N+]=[N-],3.59
5,[N-]=[N+]=Nc1ccccc1C[C@@]1(C(=O)N2CCCCC2)N=C(c2ccc(OCCCO)cc2)O[C@@H]1c1ccccc1,2.97
6,C=CCN(Cc1ccccc1)C(=O)C(c1cccs1)N(C(=O)/C=C\C(=O)O)c1ccc(CCOCCO)cc1 (configuration not stated),-0.288
7,[N-]=[N+]=NCc1ccccc1[C@H]1OC(c2ccc(OCCCO)cc2)=N[C@@]1(Cc1ccccc1)C(=O)N1CCCCC1,3.33
8,CC(C)(C)OC(=O)CC[C@]1(C(=O)NCCN2CCOCC2)COC(c2ccc(OCCCO)cc2)=N1,3.4
9,COC(=O)[C@@]1(Cc2ccc(OC)cc2)[C@H]2c3cc(C(=O)N4CCCC4)n(CCCNc4ncc(C(F)(F)F)cc4Cl)c3C[C@H]2CN1C(=O)c1ccccc1,1.8
10,COCCOC(=O)N1C(=O)[C@@]2(c3ccccc31)[C@H](C(N)=O)[C@H]1C(=O)O[C@H](c3ccccc3)[C@H](c3ccccc3)N1[C@@H]2c1ccc(O)cc1,3.1
11,CC(=O)NCCCC[C@@H]1NC(=O)[C@H]2C[C@@H](C(=O)NCCCCCNC(=O)CS)[C@@H](c3ccc(O)cc3)N2C1=O,1.69
12,CCOc1ccc(N2C(=O)CSC2c2cccc([N+](=O)[O-])c2)cc1 (configuration not stated),1.63
13,COc1ccc(C(=O)Nc2ccc(CN3C(=O)[C@]4(O[C@H](CC(=O)N5CCC[C@H]5CO)[C@@H]([Si](C)(C)c5ccc(OC)cc5)[C@@H]4C)c4ccccc43)cc2)cc1,2.57
14,C=C(CCCC)C(=O)CC[C@H](OC(=O)c1cccnc1)c1ccc(OCCO)cc1,0.434
15,COC(=O)c1c(CC[C@@H](CO)NC(=O)NCCc2c[nH]c3ccccc23)oc(C(=O)Cc2ccccc2)c1C(=O)OC,1.53
16,COC(=O)C(CC#Cc1ccc2c(c1)[C@]1(C(=O)N2)[C@H](c2ccccc2OCCO)N2[C@H](c3ccccc3)[C@H](c3ccccc3)OC(=O)[C@H]2[C@@H]1C(=O)O)C(=O)OC,2.37
17,CN(C)CCCC[C@@H]1NC(=O)[C@H]2C[C@@H](C(=O)NCCCCCN)[C@@H](c3cccc(OCCO)c3)N2C1=O,2.26

# Source: PubChem BioAssay
